Compound activity deposited in PubChem by National Center for Advancing Translational Sciences (NCATS).
TDP1 cell CPT: DT40-hTDP1 cell growth loss with CPT. chicken DT40 Tdp1-/-;hTDP1 cells + 20 nM CPT, ATP luminescence, 48 h. Potency, µM (doses to about 46.2 µM), for inactives: top-dose activity change, negative = growth inhibition, usual class: inhibitors. actives 12% (n = 420,000); further: potency means the concentration at half of the fitted maximal effect; on the % scale 0 is the no-effect control and ±100 the full control effect; nearly all actives have a fitted effect of over 55% in size
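Cell growth measured by CellTiter-Glo luminescence after a minimum 48 h, 37 C compound exposure with 20 nM CPT in Tdp1-knockout DT40 cells stably expressing hTDP1, seeded 400/well; qHTS titration format.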
DRD3 agonist: D3 dopamine receptor (human) agonism; max activation, %; AID 652048; D3R DiscoveRx beta-arrestin cells, luminescence, 90 min; actives 0.58% (n = 410,000); in the data active means max activation above about 30%; further: 0% is about no effect
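Agonist-mode cell screen: cells plated at 1500/well and incubated overnight at 37 °C, then exposed to library compounds for 90 min at 37 °C. Detection reagent was added for 30–60 min at room temperature, and luminescence was read.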
IL1B secr inh: inhibitors of inflammasome signaling (IL-1 beta secretion) | THP-1 LPS/ATP IL-1B secretion, AlphaLISA, 16 h; hits give low values | activity change, % at 57.5 µM | actives 4.7% (n = 360,000) | AID 743279; in the data active means activity change below about -50%; inconclusive means mostly about -30% to -49%; further: on the % scale 0 is the no-effect control and ±100 the full control effect
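Secreted IL-1B measured by AlphaLISA bead assay after 16 h compound exposure of THP-1 cells; compounds (final up to 57.5 uM) added 1 h before LPS (250 ng/mL) and ATP (1.25 mM) stimulation; lower signal means less secretion.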
DT40 TDP1 no CPT: qHTS for Inhibitors of human tyrosyl-DNA phosphodiesterase 1 (TDP1): qHTS in cells in absence of CPT | actives 15% (n = 420,000) | DT40 Tdp1-/- hTDP1 cells, no CPT, ATP luminescence, 48 h | AID 686978, 2013 | Potency, µM (top dose mostly 46.2 µM), inactives show at the top dose activity change, negative = growth inhibition, usual class: inhibitors; further: potency means the concentration at half of the fitted maximal effect; on the % scale 0 is the no-effect control and ±100 the full control effect; nearly all actives have a fitted effect of over 55% in size
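DT40 Tdp1-/-;hTDP1 cells, no CPT (DMSO vehicle only), 400 cells/well; compounds pin-transferred; ≥48 hr, 37 °C; CellTiter-Glo 30 min RT dark, luminescence read.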
D3 antag: D3 dopamine receptor (human) antagonism; P35462; max response, negative = inhibition, %; actives 2.5% (n = 360,000); D3R cells, DiscoveRx beta-arrestin luminescence, antagonist mode; hits give low values; in the data active means max response below about -50%; inconclusive means no clear call, values can overlap the other calls; further: on the % scale 0 is the no-effect control and ±100 the full control effect
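Cells expressing the human receptor were seeded at 1500 cells/well, incubated overnight at 37 degrees C in 5% CO2, then exposed to library compounds with dopamine controls for 90 minutes at 37 degrees C before luminescent detection.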
ClpP mod: qHTS Assay for Activators of ClpP. ATP-dependent Clp protease proteolytic subunit (Bacillus subtilis (strain 168)), P80244. purified B. subtilis ClpP, FRET peptide cleavage, 20 min. Potency, µM (series often up to 57.5 µM), for inactives: top-dose activity change, negative = active. actives 1.9% (n = 340,000); active means well fitted falling curve with a large enough effect; inconclusive means small, poorly fitted or top-dose-only effect; inactive means no such curve, though single readings can be large or run the other way; further: potency means the concentration at half of the fitted maximal effect; the source files actives as falling curves though it sought activators and does not explain the sign; nearly all actives have a fitted effect of over 65% in size
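Buffer: 100 mM Tris/HCl pH8, 100 mM KCl, 0.05% low protease BSA, 2.5% glycerol, 0.01% Tween-20. ClpP 10 microg/mL final; 20 min RT; delta FRET normalized to ADEP and DMSO controls.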
Starred values were filed as active, the others as inactive; u = inconclusive; x = not tested or not shown; ! = a repeat was not active. An excerpt weighted towards active compounds, which were near 21% of everything screened. Unless noted, the call rests on the fitted dose curve; in most records, active means well fitted inhibition curve with a large enough effect; inconclusive means small, poorly fitted or top-dose-only effect; inactive means flat fitted curve, though single readings scatter.

SMILES	TDP1 cell CPT	DRD3 agonist	IL1B secr inh	DT40 TDP1 no CPT	D3 antag	ClpP mod
Cc1ccccc1NC(=O)Cc1nc(COC(=O)c2cc([N+](=O)[O-])ccc2N)cs1	-1.7%	5.2	-4.4	u	9.3	-0.5%
COc1cccc(CNC(=O)c2cc3c(-c4ccccc4F)nn(C)c3s2)c1	u	-0.2	x	16.4µM*	x	4.2%
CCC(=NCc1cc(OC)cc(OC)c1)c1c(O)n(C)c(=O)n(C)c1=O	10µM*	39.3*	2.5	8.91µM*	57.0	1.3%
N/C(=N\[N+](=O)[O-])N/N=C/c1ccc(O)cc1	-4.6%	1.8	16.6	-22.9%	-27.3	-0.2%
Cc1ccc(O)c(C(=O)c2cc(C(=O)NCc3ccccc3)c(=O)n(Cc3ccccc3)c2)c1	7.31µM*	-24.1	-29.9	11.6µM*	-68.6*	5.3%
COc1ccc(C/C(=N\OC(C)=O)c2ccc(OC)cc2)cc1	-4.4%	5.0	13.7	u	8.2	x
O=C1NCc2c1c1c3ccccc3[nH]c1c1[nH]c3ccccc3c21	3.16µM*	x	x	2.82µM*	x	4.3%
Cc1ccc(N=Nc2c(O)[nH]c(=O)[nH]c2=O)c([N+](=O)[O-])c1	-17.5%	-13.4	46.6	-17.8%	u	1.5%
Cc1ccc(OCCOc2cccc(C=C3C(=O)NC(=O)NC3=O)c2)cc1	u	-0.5	-5.4	18.4µM*	33.3	-2.1%
CCc1nc2ccc(C(=O)NCCN3CCNC3=O)cn2c1N(CC)Cc1cccc(Br)c1	u	5.9	-4.5	u	20.3	-0.4%
O=C(NC1CCCCC1)Oc1cc2oc(=O)sc2cc1Cl	-17.4%	9.5	22.8	14.6µM*	-6.2	x
CC1CC[C@@]2(OC1)OC1C(O)C3C4CC[C@H]5CC(O[C@@H]6O[C@@H](CO)[C@H](OC7OC(CO)C(O)C(OC8OCC(O)C(O)[C@H]8O)[C@@H]7O[C@@H]7OC(CO)[C@H](O)[C@@H](O[C@@H]8OC(CO)C(O)C(O)C8O)C7O)C(O)C6O)C(O)C[C@]5(C)C4CC[C@]3(C)C1C2C (stereo partly specified)	2.31µM*	x	x	1.3µM*	x	x
C=CC1CN2CCC1CC2C(O)c1ccnc2ccccc12 (stereo unspecified)	u	16.3	-10.6	u	0.0	-2.6%
COC(=O)C1=C(c2ccc(OC(F)(F)F)cc2)C[C@@H]2CC[C@H]1N2C(=O)NCc1ccc(F)cc1	18.4µM*	3.6	-9.2	20.6µM*	0.2	-0.4%
Cc1ccc(NC(=O)CN2C(=O)CN=C(c3ccccc3)c3ccccc32)cc1	u	-3.4	x	u	x	1.4%
CCOC(C[n+]1c(-c2ccccc2)cc(C)cc1-c1ccccc1)OCC	1.64µM*	-10.8	4.5	0.517µM*	6.5	3.7%
Cc1nc2ccccc2c(=O)n1-c1cccc(O)c1	-18.3%	-0.1	33.5	-17.0%	6.1	-1.3%
CC(=O)OC[C@]12CCC(C)=C[C@H]1O[C@@H]1[C@H](O)[C@@H](OC(C)=O)[C@@]2(C)[C@]12CO2	0.0206µM*	-32.5	-105.7*	0.0164µM*	13.3	-3.7%
C=CCOC(Cn1ccnc1)c1ccc(Cl)cc1Cl (stereo unspecified)	29.9µM*	-2.8	8.1	9.44µM*	-3.2	-0.1%
CC(=O)OC1C(=O)OCC23CCC4(C)OC4C2OC2CC(OC(=O)C=CC=CC(=O)OCCC1C)C3(C)C21CO1 (stereo unspecified)	0.146µM*	0.3	-100.7*	0.0206µM*	5.6	0.6%
COc1ccc2c3c([nH]c2c1)C(C)=NCC3	u	-1.9	-83.8*	18.4µM*!	-15.7	4.3%
S=C(NCCc1ccccc1)N1Cc2ccc(Br)cc2-n2nncc2C1	u	-3.6	u	u	-2.0	-1.5%
Cc1ccc(OC(=O)N(C)C[C@H]2OCc3cnnn3CCCC(=O)N([C@@H](C)CO)C[C@H]2C)cc1	-3.7%	-8.3	30.3	u	u	-2.5%
CCOc1cccc(CNCCc2c(C)[nH]c3ccc(OC(F)(F)F)cc23)c1O	2.91µM*	5.3	-98.4*	2.06µM*	18.5	-3.8%
O=[N+]([O-])c1ccc(C(=Nc2ccccc2)N2CC2)cc1	8.2µM*	-12.0	-0.2	14.6µM*	-29.4	2.3%
SMILES	TDP1 cell CPT	DRD3 agonist	IL1B secr inh	DT40 TDP1 no CPT	D3 antag	ClpP mod
CCC1(O)CCC2C3CCC4=CC(=O)CCC4C3CCC21CC (stereo unspecified)	23.1µM*	9.8	16.1	20.6µM*	18.8	-1.4%
CCN(CC)C(=O)c1ccc(NC(=O)c2cccc(S(=O)(=O)N3CCN(C)CC3)c2)cc1	-19.6%	-16.1	16.5	-22.9%	-4.4	1.8%
O=C(COC(=O)c1cccc(NC(=O)c2ccc(Br)cc2)c1)c1ccc(Br)cc1	u	3.5	x	u	x	1.7%
O=C(CNC(=O)c1ccccc1)Nc1ccc(Br)cc1C(=O)c1ccccc1	1.9%	-1.5	-52.2*	u	-2.4	-0.9%
COc1ccc(-c2nn(CCC#N)cc2C(=O)NCc2ccccc2)cc1	-18.7%	-3.1	12.8	27.4%	6.9	0.8%
Cc1ccc(C)c(S(=O)(=O)c2nnn3c2nc(N2CCCC2)c2sccc23)c1	16.4µM*	5.4	x	u	x	u
Cc1ccc(-n2c(/C=C\c3ccc(F)cc3)nc3ccccc3c2=O)cc1Cl	14.6µM*	-5.6	x	16.4µM*	x	-1.1%
Cc1ccc2c(c1)C1CN(C)CCC1N2C(=O)c1ccccc1NS(=O)(=O)c1cccc(C(F)(F)F)c1 (stereo unspecified)	u	1.5	-4.9	13µM*	-8.4	-0.9%
NCCc1cc(O)c(O)cc1O	5.17µM*	-9.9	-24.1	3.66µM*	-68.2*!	-1.2%
O=C(c1ccc(F)c([N+](=O)[O-])c1)N1CC2CC(C1)c1cccc(=O)n1C2 (stereo unspecified)	-26.9%	-2.0	-51.7*	u	-1.1	2.2%
CCOc1ccc(NCc2cccn2-c2nnc(N3CCC(C(=O)NC(C)c4ccccc4)CC3)s2)cc1 (stereo unspecified)	20.6µM*	-5.3	x	8.2µM*	x	-2.0%
COc1ccccc1C(=O)Nc1nnc(-c2ccc(Cl)cc2)o1	-22.0%	-10.6	-14.0	u	-22.3	0.8%
CC(=O)c1cn(CC(=O)NCCc2c[nH]c3ccccc23)c2ccccc12	16.4µM*	5.2	49.6	23.1µM*	37.6	-0.7%
C=CCN=C=S	-5.8%	-14.9	x	-8.7%	x	x
CCC(c1ccc(C)cc1)N1C(=O)C2C3CCC(O3)C2C1=O (stereo unspecified)	-5.8%	-1.8	-19.0	-0.8%	-4.1	-3.6%
COC(=O)C1=C(c2ccc(F)cc2F)C[C@@H]2CC[C@H]1N2C(=O)NC1CCCCC1	u	-6.8	1.8	u	-20.2	0.5%
